This is a sample that favours compounds with a hit; in the whole collection about 4.7% have one here.
MPTP inh – permeability transition pore inhibition. isolated mouse mitochondria, Ca2+ swelling absorbance, 30 min. inhibition, % at 10 µM. 360,000 compounds, 1.4% hits. AID 602449;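 active = inhibition of 50% or more, scaled per plate between neutral and stimulator controls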;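 also: 0% = DMSO wells given calcium and 100% = 1 mM EGTA wells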
Pemphigus Ab inh – inhibitors of pemphigus antibody binding to human desmoglein-3 | binding (percent of control), % at 10 µM | DSG3-coupled beads, scFv-anti-DSG3-GFP binding, flow cytometry; stronger effect = lower value | 310,000 compounds, 0.48% hits | AID 588358 | P32926;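 active = binding more than 3 SD below its plate's average and above zero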
ADAM10 inh – ADAM10 inhibition, QFRET primary screen. recombinant ADAM10, EDANS/DABCYL FRET peptide cleavage, 3 h. inhibition, % at 7 µM. 370,000 compounds, 0.62% hits. AID 720582;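 active = inhibition above a per-campaign cutoff equal to the mean of compounds falling between control-based bounds plus 3 SD, cut at about 20% in these data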;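 also: 0% = DMSO wells while the 100% control is not disclosed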
Target sequence (O14672 214-748 limits assumed): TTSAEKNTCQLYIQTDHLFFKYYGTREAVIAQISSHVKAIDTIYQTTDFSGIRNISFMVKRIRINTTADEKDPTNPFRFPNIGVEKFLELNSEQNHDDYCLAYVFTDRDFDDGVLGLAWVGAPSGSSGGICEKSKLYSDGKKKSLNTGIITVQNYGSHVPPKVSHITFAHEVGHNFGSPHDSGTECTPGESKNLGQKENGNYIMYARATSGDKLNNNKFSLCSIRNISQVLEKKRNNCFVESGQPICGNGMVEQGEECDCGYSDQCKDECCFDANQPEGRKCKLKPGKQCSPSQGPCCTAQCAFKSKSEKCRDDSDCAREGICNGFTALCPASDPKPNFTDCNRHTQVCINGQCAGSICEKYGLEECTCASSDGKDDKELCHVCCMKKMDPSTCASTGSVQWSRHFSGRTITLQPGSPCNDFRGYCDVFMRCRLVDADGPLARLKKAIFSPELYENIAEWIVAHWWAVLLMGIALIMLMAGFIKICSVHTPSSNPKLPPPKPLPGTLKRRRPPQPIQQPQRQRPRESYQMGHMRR
rCAG RNA binder – r(CAG) repeat RNA binding. inhibition, % at 3 µM. TO-PRO-1 dye displacement fluorescence. 370,000 compounds, 1.3% hits;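 active = inhibition above the plate cutoff, the mean of all test compounds on that plate plus 3 SD, cut at about 35% in these data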;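 also: 0% = DMSO alone and 100% = 100 µM mitoxantrone as full dye displacement; higher means more dye released from RNA so lower well fluorescence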
ADAM17 inh – ADAM17 inhibition, QFRET primary screen; recombinant ADAM17, EDANS/DABCYL FRET peptide cleavage; inhibition, % at 6.95 µM; 370,000 compounds, 0.83% hits; AID 720648;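 active = inhibition above the mean of compounds lying between control limits plus 3 SD, set per campaign, cut at about 8.5% in these data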;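 also: 0% = DMSO-only wells as the low control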
proKLK7 act – proKLK7 (human) activation, primary screen; AID 652039; activation, % at 7 µM; purified proKLK7, EDANS-DABCYL substrate fluorescence; 100% is mature enzyme control, 0% vehicle; 370,000 compounds, 0.9% hits; P49862;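 active = activation above the mean of all tested compounds plus 3 SD, computed per campaign excluding outliers beyond control limits, cut at about 13% in these data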
ADAM10 confirm – human ADAM10 inhibition, confirmation. shares compounds with ADAM10 inh. inhibition, % at 6.95 µM. ADAM10 QFRET peptide cleavage, EDANS fluorescence. 2,100 compounds, 1% hits;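 active = inhibition above about 20% chosen separately for each screening run, limit read from the data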;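 also: 0% = DMSO wells and 100% = marimastat wells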
ADAM17 counter – ADAM17 inhibition, counter-screen for ADAM10 exosite hits | shares compounds with ADAM10 inh | ADAM17 QFRET peptide cleavage, EDANS fluorescence | inhibition, % at 6.95 µM | 2,100 compounds, 0.5% hits;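 active = mean triplicate inhibition above the solvent-only control wells' mean plus 3 SD, cut at about 12% in these data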;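 also: 0% = DMSO wells and 100% = marimastat wells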
The depositor's hits bear a star; i = inactive; . = not tested or not shown.

SMILES	MPTP inh	Pemphigus Ab inh	ADAM10 inh	rCAG RNA binder	ADAM17 inh	proKLK7 act	ADAM10 confirm	ADAM17 counter
CC(=O)c1cccc(-c2ccnc3c2CC(C(=O)Nc2ccc(Cl)c(C(F)(F)F)c2)O3)c1 (stereo not given)	2	.	26*	6	8	0	4	2
C=CCc1cccc(CNc2nc3ccccc3n2CC)c1O	-2	105	20*	-1	5	0	3	1
O=C(N[C@H](C(=O)N1CCC[C@H]1C(=O)NCc1ccccc1)c1ccccc1)c1ccc(Cl)c(Cl)c1	.	.	7	4	2	2	.	.
CCCCn1nnnc1C1(C)CCC(=O)N1Cc1cccnc1 (stereo not given)	0	.	-18	1	-3	0	.	.
CCCCS(=O)(=O)N1CCCc2nc(-c3ccccc3)ccc21	.	.	-2	5	1	0	.	.
Cc1cc(C)cc(-n2c(SCC(=O)Nc3cccc(S(=O)(=O)NC4=NCCCCC4)c3)nc3ccccc3c2=O)c1	1	97	26*	12	6	0	4	1
COC(=O)Cc1nnn2c1[C@H](C)[C@H](C(C)(C)C)OCC2	.	.	4	2	-1	1	.	.
COc1ccccc1C1CCN(C(=O)c2ccccc2)CC1	0	98	-2	-8	4	0	.	.
CCCCOc1ccccc1C(=O)NNC(=S)NC(=O)c1ccccc1[N+](=O)[O-]	6	117	27*	31	8	1	7	2
COc1ccc(N2CCN(CCNS(=O)(=O)c3cccs3)CC2)cc1	.	.	-8	0	-5	0	.	.
CCOC(=O)c1c(NC(=O)CSc2nnnn2C)sc(C)c1-c1ccc(C)cc1	2	101	26*	3	6	1	9	3
Cc1ccc(NS(=O)(=O)c2cc(C(=O)NCCSC3CCCCC3)ccc2C)cc1	21	101	21*	4	6	0	3	2
COc1ccc2c(ccc[n+]2[O-])c1	1	90	-32	2	-6	0	.	.
NC(=O)c1ccsc1NC(=O)CS(=O)(=O)c1ccccc1	-2	102	84*	-1	-1	1	0	0
Cc1cc(C(=O)OC(C(=O)Nc2ccc(C)c(Cl)c2)c2ccccc2)c(C)o1 (stereo not given)	17	101	22*	10	7	-1	5	3
O=C(NCCCN1CCOCC1)c1ccc2c(c1)N(Cc1ccccc1)CCS2	-2	89	i	-2	i	10	.	.
Cc1cc(=O)oc2c(C)c(OCC(=O)N3CCN(c4cccc(Cl)c4)CC3)ccc12	0	105	-9	4	1	-3	.	.
O=C(CNC(=O)Cc1ccccc1)NCc1cccc(C(F)(F)F)c1	-2	.	-8	1	-2	1	.	.
CC1(C)CC(NC(=O)c2cccc(S(=O)(=O)Nc3cccc(Cl)c3)c2)CC(C)(C)N1	3	110	-6	6	1	1	.	.
Cc1ccc(C)c(-c2cc(C(=O)NCc3cccs3)c3ccccc3n2)c1	1	91	20*	5	5	0	5	2
O=C(NCc1ccccc1)C1=C[C@H](c2ccccc2)C[C@H](OCc2ccc(CO)cc2)O1	1	99	20*	2	8	0	1	1
Cc1ccc(N(CC(=O)Nc2ccc3c(c2)OCCO3)S(=O)(=O)c2c(C)n[nH]c2C)cc1	0	104	20*	3	6	0	0	0
